Reference: article PMC10726135, “HNF4α isoforms regulate the circadian balance between carbohydrate and lipid metabolism in the liver”
The full ranking holds about 18,000 sequences; the median of “log2 normalized intensity” is about 0.39, and the highest 2% start at about 6.6. Only a selection was taken, and the highest values are over-represented in it overall.

Biological target: T1, HNF4alpha2 (COS-7 nuclear extract) (Homo sapiens, UniProt P41235 1-474)
T1 sequence: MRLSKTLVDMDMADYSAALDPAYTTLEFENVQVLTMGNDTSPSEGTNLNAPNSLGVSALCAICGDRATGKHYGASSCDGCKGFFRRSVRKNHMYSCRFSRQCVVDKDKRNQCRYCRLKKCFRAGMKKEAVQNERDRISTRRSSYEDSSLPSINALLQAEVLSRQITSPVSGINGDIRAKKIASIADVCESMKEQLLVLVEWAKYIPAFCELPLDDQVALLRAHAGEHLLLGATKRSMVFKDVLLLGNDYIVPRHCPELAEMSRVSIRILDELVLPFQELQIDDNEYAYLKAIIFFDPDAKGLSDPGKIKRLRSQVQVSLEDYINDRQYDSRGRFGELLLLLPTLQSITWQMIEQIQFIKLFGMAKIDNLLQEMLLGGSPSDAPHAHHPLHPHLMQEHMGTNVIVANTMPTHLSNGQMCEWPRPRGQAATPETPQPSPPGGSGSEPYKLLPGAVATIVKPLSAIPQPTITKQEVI
Assay: protein-binding microarray; COS-7 nuclear extract on double-stranded Agilent 4x180k PBM; binding buffer, salt, pH and temperature not given in the material; high values mean tight binding
Conditions: chain copies: 2; label: 3' end of strand 1 on the slide; dsDNA, one strand shown
Outline: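 Binding signal was defined as the normalized, background-corrected gProcessedSignal reported by Agilent software. It came from nuclear extracts of COS-7 cells transiently transfected with a human HNF4α isoform expression vector, applied to a custom Agilent SurePrint G3 4x180k array. That array held ~44,000 test sequences in quadruplicate as double-stranded ~60-nt oligonucleotides, and bound HNF4α was imaged at 2-µm resolution on an Agilent G2565CA scanner.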

Sequence	binding signal
CTTTGTATAAGCCGTGCAAAGTTCATCCCTGCCTAGGGAGATTAGAGTATCGGTCGA	3.24 log2 normalized intensity
ACTTCTTTGTGATGTGTGGATTCAGCTCACGCCTAGGGAGATTAGAGTATCGGTCGA	1.29 log2 normalized intensity
CCCCTCAGTTTTTCTCTTTTGACCTTTGGAGCCTAGGGAGATTAGAGTATCGGTCGA	8.9 log2 normalized intensity
CCACAGAATCGCCCCACCCTGCCTGGGTAGGCCTAGGGAGATTAGAGTATCGGTCGA	1.35 log2 normalized intensity
TTCCTCCCACTCTGACATCCCCCTTTCTCTGCCTAGGGAGATTAGAGTATCGGTCGA	3.26 log2 normalized intensity
TCAGAGGAATGTCTGACCAACCTGTCCAAAGCCTAGGGAGATTAGAGTATCGGTCGA	0.136 log2 normalized intensity
ATCTCCAGATAAGACTTTGGACTTTGGACCGCCTAGGGAGATTAGAGTATCGGTCGA	11.6 log2 normalized intensity
AAGAGCTGAGGAAGTGCTGACCTTTGGTCTGCCTAGGGAGATTAGAGTATCGGTCGA	7.29 log2 normalized intensity
GCCACCCTCCTCTCTGGGTCAAAGGTCATCGCCTAGGGAGATTAGAGTATCGGTCGA	9.58 log2 normalized intensity
CAGTCTAGAATCTGCAGCCCCTTTTGGAATGCCTAGGGAGATTAGAGTATCGGTCGA	2.02 log2 normalized intensity
TGAGGCCCCAGTGTCAATTCTCATTCATCCGCCTAGGGAGATTAGAGTATCGGTCGA	-0.225 log2 normalized intensity
TTTCCCCGTCCCAAGCTGAGGTCTGGTGTCGCCTAGGGAGATTAGAGTATCGGTCGA	2.59 log2 normalized intensity
ACTTGTTCCCTGTCGCTATCTTATCTGGGCGCCTAGGGAGATTAGAGTATCGGTCGA	1.62 log2 normalized intensity
AAGGGTCAAGGGTCATTTGTTTTTACAGACGCCTAGGGAGATTAGAGTATCGGTCGA	6.27 log2 normalized intensity
GACTGGAAGTTGCCCGAGCTGCCCTTTATCGCCTAGGGAGATTAGAGTATCGGTCGA	2.47 log2 normalized intensity
ATACCCATTCACATGACCTTTGTCCGTTCCGCCTAGGGAGATTAGAGTATCGGTCGA	7.01 log2 normalized intensity
TGGGCCCCACAGTGCATCTGATAAGGTTGTGCCTAGGGAGATTAGAGTATCGGTCGA	0.921 log2 normalized intensity
TTTGCTCACTGTAACCTTTGCCCCCCAAGTGCCTAGGGAGATTAGAGTATCGGTCGA	8.54 log2 normalized intensity
CAGTACTGAAACATGCCTATGACCGAGGGTGCCTAGGGAGATTAGAGTATCGGTCGA	0.809 log2 normalized intensity
CCTTGCCCCACCCCCCACCCCAGAAGTATGGCCTAGGGAGATTAGAGTATCGGTCGA	6.2 log2 normalized intensity

Sequence	binding signal
CCTGTCCAAAGGTCATCTGTCACTCTAGATGCCTAGGGAGATTAGAGTATCGGTCGA	5.47 log2 normalized intensity
TTTCTCCTCTCTGGGCTTCCATTGTGATTCGCCTAGGGAGATTAGAGTATCGGTCGA	1.02 log2 normalized intensity
TCCTCAGGGAATTTCTAGGTTTGATCTTTGGCCTAGGGAGATTAGAGTATCGGTCGA	2.95 log2 normalized intensity
TCTGTGTGTATGTGTGTGTACACATTGATAGCCTAGGGAGATTAGAGTATCGGTCGA	2.42 log2 normalized intensity
AAGAAGGTTTACTCAAGCAAAAAGTTTGGAGCCTAGGGAGATTAGAGTATCGGTCGA	0.467 log2 normalized intensity
CTTCAAGTCAGTTGCATGCAACCTTTGTCCGCCTAGGGAGATTAGAGTATCGGTCGA	5.67 log2 normalized intensity
GGTGCTGATGTTAACACAAGTTATTACCGTGCCTAGGGAGATTAGAGTATCGGTCGA	1.03 log2 normalized intensity
TTTGGAATTCCCTGCAAGGACAAAGGTCATGCCTAGGGAGATTAGAGTATCGGTCGA	6.87 log2 normalized intensity
TCCTGGAACTCTGACCTTTGCCCCCAGCCTGCCTAGGGAGATTAGAGTATCGGTCGA	9.67 log2 normalized intensity
GGAATGTTGCTGTGCTGCCCTCTTGTGGCCGCCTAGGGAGATTAGAGTATCGGTCGA	1.66 log2 normalized intensity
AGGCCAAACAAAAATATGGACTTTGGAATTGCCTAGGGAGATTAGAGTATCGGTCGA	7.99 log2 normalized intensity
GACAGGATATTTTGAGGGCTCAAAGGTTACGCCTAGGGAGATTAGAGTATCGGTCGA	5.37 log2 normalized intensity
GAGCGCTTTGAGGCCTATGGCGAAAAAGGAGCCTAGGGAGATTAGAGTATCGGTCGA	-0.829 log2 normalized intensity
GCGGCTTCAGAGGCCAGCAGTGCTTTTCCCGCCTAGGGAGATTAGAGTATCGGTCGA	-0.963 log2 normalized intensity
GCAAAGGTCAGCTCATTCCCTAGGGCTCGGGCCTAGGGAGATTAGAGTATCGGTCGA	-0.876 log2 normalized intensity
TCTGATCCCAATTTATCTTTCCAGATTGTTGCCTAGGGAGATTAGAGTATCGGTCGA	0.501 log2 normalized intensity
TAGCAATAATCTTTGAAATCTGCAAATAGAGCCTAGGGAGATTAGAGTATCGGTCGA	-0.0917 log2 normalized intensity
TTCTTTTTGAAGCAAAGCCTTTGAGCAGATGCCTAGGGAGATTAGAGTATCGGTCGA	0.819 log2 normalized intensity
AGATAGCATTCCAAGAGAGCAAAGTGCTTTGCCTAGGGAGATTAGAGTATCGGTCGA	0.587 log2 normalized intensity
TTAGCTTCCTCCCTTGGAATGTGACCTTAGGCCTAGGGAGATTAGAGTATCGGTCGA	4.12 log2 normalized intensity

Sequence	binding signal
GAGCAGGGTATCAGTTGAACAGAATAGAGGGCCTAGGGAGATTAGAGTATCGGTCGA	-0.996 log2 normalized intensity
AGAGCACATTCTTCCATATAACCCTTGAACGCCTAGGGAGATTAGAGTATCGGTCGA	3.6 log2 normalized intensity
GTCAGAGTGCTGCATGCAAAAAGGCTGACCGCCTAGGGAGATTAGAGTATCGGTCGA	1.41 log2 normalized intensity
TTCAAATTCTTTGCCATGACCTTTGAAGCCGCCTAGGGAGATTAGAGTATCGGTCGA	6.75 log2 normalized intensity
AAGAAATAAAAACAGCTGGGTTCCAAAAGGGCCTAGGGAGATTAGAGTATCGGTCGA	0.155 log2 normalized intensity
AGGGCCCTTCACTATTTTCAAAGGTCAACAGCCTAGGGAGATTAGAGTATCGGTCGA	3.49 log2 normalized intensity
TCCAGATCAAGGATTTTTTCTTGGACTTTGGCCTAGGGAGATTAGAGTATCGGTCGA	5.42 log2 normalized intensity
CCCTGCAGTCCTCTGCTTATCTGGCCTGCTGCCTAGGGAGATTAGAGTATCGGTCGA	-0.935 log2 normalized intensity
TGGACTTTGATCCTGATGACTGCAGAGCTTGCCTAGGGAGATTAGAGTATCGGTCGA	5.26 log2 normalized intensity
GACATAACACAGGTGACCTTTGCTCCGGTTGCCTAGGGAGATTAGAGTATCGGTCGA	7.4 log2 normalized intensity
AATTCACGTCATTTTGTCACCTACATGTGAGCCTAGGGAGATTAGAGTATCGGTCGA	1.67 log2 normalized intensity
GAGCAGCACTTTTGGAGTTTGACCTGGAGCGCCTAGGGAGATTAGAGTATCGGTCGA	5.38 log2 normalized intensity
ACAGAAGAAGGAAAAGGCCTGACCTTTGCCGCCTAGGGAGATTAGAGTATCGGTCGA	4.61 log2 normalized intensity
CCTGGCCATTTCTCAGGTTGTGTTTGCAGTGCCTAGGGAGATTAGAGTATCGGTCGA	1.53 log2 normalized intensity
TTTCAAGAATGGAGAAAACAACATTCCTTGGCCTAGGGAGATTAGAGTATCGGTCGA	-0.213 log2 normalized intensity
TCTTAGGAAAGAACAGGTCAAAGGTCAGTTGCCTAGGGAGATTAGAGTATCGGTCGA	9.13 log2 normalized intensity
CAGTAACTGTCATGGATGACCTCTTTTAGTGCCTAGGGAGATTAGAGTATCGGTCGA	3.08 log2 normalized intensity
TGGTTTTATGGTGTCTTATCTTCCTCTGGCGCCTAGGGAGATTAGAGTATCGGTCGA	1.96 log2 normalized intensity
TCACAGGTTCCAGCATGGACTTCACAGCCTGCCTAGGGAGATTAGAGTATCGGTCGA	-0.535 log2 normalized intensity
